An excerpt weighted towards active compounds, which were near 3.4% of everything screened.
MITF primary – blocks human microphthalmia-associated transcription factor; AID 1259374; actives 0.91% (n = 650,000); AlphaScreen MITF homodimerization, bead proximity signal; inhibition, % at 2.6 µM; in the data active = inhibition above about 50%;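 note: 0% = vehicle wells with protein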
TEAD-YAP inh – TEAD-YAP interaction inhibition; HEK-TIYL cells, TEAD-Gal4/YAP UAS-luciferase luminescence; actives 1.4% (n = 640,000); inhibition, % at 9.12 µM; in the data active = inhibition above about 32%;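 note: 0% = median of test compound wells and 100% = reference inhibitor wells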
FBW7 activator – activators of human E3 ligase FBW7; Q969H0; AlphaScreen FBW7–phospho-cyclin E peptide binding, activator screen; normalized activity (activation), % at 26.1 µM; actives 0.13% (n = 650,000); AID 1259310; in the data active = normalized activity above about 1.9%;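 note: purified mutant Fbw7 with reduced substrate affinity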
GPR151 activ – activates the human receptor GPR151; Q8TDV0; PathHunter beta-arrestin GPR151 cells, luminescence; activation, % at 11.2 µM; actives 1% (n = 650,000); in the data active = activation above about 4.9%;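 note: 0% = median of compound wells and 100% = cells with positive control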
GPR151 confirm – confirmation of human GPR151 activators | shares compounds with GPR151 activ | GPR151 PathHunter beta-arrestin cells, luminescence, 90 min; % of EA-reagent control over plate median | activation, % at 11.2 µM | 6,700 tested, under 10 active | AID 1508609;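 active = mean percent activation across replicates above the confirmation screen cutoff of 4.91%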
GPR119 counter – counter-screen for GPR151 activators: effect on human GPR119; shares compounds with GPR151 activ; GPR119 PathHunter beta-arrestin cells, luminescence, 90 min; 0 = compound-well median, 100 = enzyme-acceptor control; activation, % at 11.2 µM; actives 0.3% (n = 6,700); AID 1508611;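 active = mean percent activation in the counterscreen above 29.09%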;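 note: counterscreen on off-target GPR119 to flag nonselective hits from the GPR151 activator screen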
Target sequence (Q8TDV5 whole entry, looked up): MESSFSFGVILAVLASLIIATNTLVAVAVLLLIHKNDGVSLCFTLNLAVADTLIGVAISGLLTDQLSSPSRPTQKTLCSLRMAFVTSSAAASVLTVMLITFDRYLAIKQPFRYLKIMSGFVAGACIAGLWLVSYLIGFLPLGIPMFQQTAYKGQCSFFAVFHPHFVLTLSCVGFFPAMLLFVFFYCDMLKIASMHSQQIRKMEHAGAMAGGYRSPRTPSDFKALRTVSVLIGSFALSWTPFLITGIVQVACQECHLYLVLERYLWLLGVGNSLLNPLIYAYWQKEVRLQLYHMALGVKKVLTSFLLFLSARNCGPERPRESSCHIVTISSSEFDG
Active calls of the source: *; / = not tested or not shown; ! = not confirmed by another sample.

SMILES	MITF primary	TEAD-YAP inh	FBW7 activator	GPR151 activ	GPR151 confirm	GPR119 counter
COc1ccc(CN2CCN(Cc3cccs3)C(CCO)C2)c(O)c1 (stereo not drawn)	-5	-14	0	5.1*	0	-8
COc1ccc([N+](=O)[O-])cc1/C=N/N(CCO)C1=NS(=O)(=O)c2ccccc21	15	-3	0	2	/	/
CCOC(=O)C(C(=O)Nc1ccccc1OC)C1CCCCC1 (stereo not drawn)	4	3	0	5.1*	0	-4
COC(=O)c1ccc(OCC(=O)N=Nc2c(O)[nH]c3ccccc23)cc1	7	-6	0	1	/	/
CCN1C(=O)C[n+]2ccccc2C1C(=O)Nc1c(C)cccc1C (stereo not drawn)	9	0	1	2	/	/
Cc1ccc(-n2cnc3cc(C(=O)NCCc4ccccc4)ccc32)c(C)c1	-7	6	0	5.5*	0	-12
CC(NS(=O)(=O)c1ccc(OCC(=O)Nc2ccccc2)c(Cl)c1)c1ccccc1 (stereo not drawn)	-20	-3	0	6.1*	1	4
Nc1cc(-c2ccccc2)nn1Cc1cccc(Cl)c1	-4	9	0	0	/	/
COc1ccc(OC)c(C(=O)CC2(O)C(=O)Nc3ccc(Br)cc32)c1 (stereo not drawn)	-3	-17	0	5.8*	0	-5
Cc1ccccc1-c1cnnc(NCC2COCCO2)n1 (stereo not drawn)	3	-1	0	7.4*	1	2
COc1ccc(CCNC(=O)C(=O)NCCC(C)C)cc1OC	16	0	0	-1	/	/
Cc1ccc2oc(C(=O)NCCc3ccc(S(N)(=O)=O)cc3)c(C)c2c1	14	9	1	-2	/	/
COc1ccc(N2C(=O)NC(=O)/C(=C\c3ccc(O)c([N+](=O)[O-])c3)C2=O)cc1	22	3	0	5.8*	-1	-5
COc1cc(/C=C2/C(=O)NC(=O)N(c3ccc(Cl)cc3)C2=O)cc(OC)c1O	12	4	0	16*	0	12
COc1ccc(-c2nc3n(n2)C(c2cc(OC)ccc2OC)C(C(N)=O)=C(C)N3)cc1 (stereo not drawn)	9	2	0	1	/	/
O=C(O)/C=C/C(=O)N(Cc1ccccc1)Cc1ccccc1	-5	4	0	5.3*	1	8
Cc1cccc(N2C(=O)c3cccc4c(N5CCCCC5)ccc(c34)C2=O)c1	4	0	0	0	/	/
Cc1cc(N2C(=O)NC(=O)/C(=C\c3ccccc3OCC#N)C2=O)ccc1Br	-7	0	0	5.6*	1	19
CC(C)(C)NS(=O)(=O)c1ccc(NC(=O)COc2ccc(Br)cc2)cc1	4	1	0	16*	1	14
COc1ccc(/C=C2/C(=O)NC(=O)N(c3ccc(C)cc3)C2=O)c(OC)c1	17	7	0	1	/	/
O=C(CCNC(=O)Cn1cnc2ccccc2c1=O)NCc1ccc(F)cc1	-3	-3	0	-1	/	/
CCOC(=O)CC(C(C)C)N(Cc1ccc(Cl)c([N+](=O)[O-])c1)S(=O)(=O)c1ccc(Cl)cc1 (stereo not drawn)	9	-8	0	9.1*	-1	-10
CCC(C(=O)N1CCc2ccccc2C1)n1ncn2c(cc3occc32)c1=O (stereo not drawn)	18	1	0	1	/	/
CC(Cl)C(=O)N(Cc1ccccc1)Cc1ccccc1 (stereo not drawn)	-18	8	0	5.1*	0	8
COc1ccc(OC)c(CN2CCN(S(=O)(=O)c3ccc([N+](=O)[O-])cc3)CC2)c1	45	7	0	0	/	/
SMILES	MITF primary	TEAD-YAP inh	FBW7 activator	GPR151 activ	GPR151 confirm	GPR119 counter
COc1ccccc1OCC(=O)NC1CCCCCC1	-21	-53	0	0	/	/
Cc1cc(C)n(C(=O)COc2ccccc2[N+](=O)[O-])n1	-16	4	0	5.4*	0	-2
CC(=O)NS(=O)(=O)c1ccc(NC(=O)COc2ccc(Br)cc2)cc1	7	6	0	5.8*	-1	-12
COc1ccc(S(=O)(=O)N(CC(=O)N2CCOCC2)Cc2ccccc2)cc1C	-24	4	0	1	/	/
CCOC(=O)C1=C(C)N=c2s/c(=C\c3ccc(-c4cc(C)c(C)c([N+](=O)[O-])c4)o3)c(=O)n2C1c1ccc(C(C)C)cc1 (stereo not drawn)	-6	-7	0	-2	/	/
CCCc1cc(C(=O)Nc2ccc(F)cc2F)no1	1	-31	0	-2	/	/
CC(C)(C)C#C/C=N/n1nnc(-c2ccccc2)n1	8	-3	0	5.8*	-1	-4
CCOC(=O)c1[nH]c(C)c(C(=O)Nc2cccc(OC)c2)c1C	14	-3	0	1	/	/
COc1ccc(-c2noc(CN(C(C)C)S(=O)(=O)c3ccc(F)cc3)n2)cc1	-5	-5	0	11*	0	-7
COc1ccccc1NC(=O)Cn1c(=O)n(Cc2ccccc2)c(=O)c2cccnc21	-1	9	0	5.2*	-1	-2
Cc1cc(C)c(S(=O)(=O)Nc2ccc(O)c(C(=O)O)c2)cc1C	1	0	0	10*	1	-2
CCN(CC(=O)NC)S(=O)(=O)c1ccc(Cl)cc1	6	4	1	7.6*	-2	-17
COc1ccccc1NC(=O)c1ccc(SCC(=O)NC2CCCCCC2)c([N+](=O)[O-])c1	15	13	0	8.3*	0	6
CCCCN(C)C(=O)CN1C(=O)C(CC)Oc2ccc(C)cc21 (stereo not drawn)	-16	-2	0	8.8*	0	-9
COc1ccc(C(=O)NNC(=O)CSc2nc3sc(C)c(C)c3c(=O)[nH]2)cc1	17	7	0	5	/	/
CCN(CC(=O)O)S(=O)(=O)c1cc(Cl)ccc1Cl	14	2	0	0	/	/
Cc1cc(Br)ccc1N1C(=O)c2ccc(S(=O)(=O)c3ccc(C(=O)O)cc3)cc2C1=O	2	-6	0	0	/	/
N#Cc1ccccc1CN1CCC(Oc2cccc(-c3cccnc3)c2)CC1	1	8	0	5.2*	-1	7
Cc1cc(Br)ccc1OCC(=O)Nc1ccc(C(N)=O)cc1	5	-2	0	0	/	/
CN(CC(=O)NN)S(=O)(=O)c1ccc(Cl)cc1	5	-9	0	6.3*	1	10
Cc1cc(NC(=O)COc2cc(F)ccc2[N+](=O)[O-])n(-c2ccccc2)n1	-8	-1	0	15*	-1	-10
CC(=O)Nc1ccc(NC(=O)COc2ccc(Br)cc2C)cc1	11	-23	0	8.7*	0	-4
COC(=O)c1cc(NC(=O)c2c(-c3ccccc3)noc2C)cc(C(=O)OC)c1	-2	12	0	2	/	/
CCOC(=O)C1CCCN(CCC(=O)Nc2ccccc2)C1 (stereo not drawn)	11	4	0	1	/	/
CC(=O)N1CCCN(c2nc3cc(C)cc(C)c3cc2C#N)CC1	13	11	0	7.2*	-1	0
CCc1cccc(NC(=O)CN2CC(=O)N3CCCC3C2=O)c1 (stereo not drawn)	-7	-12	0	2	/	/

Source: PubChem BioAssay
